The values below come from ChEMBL document CHEMBL3988442, “University of Dundee, Small-Polar-MMV Screening Library” (2021).

Common to all, as to design: scale not given: direction of the effect not stated beside the values
Test [1] has as its target Protein translocase subunit SecA (Escherichia coli (strain K12)) (UniProt P10408). The test is described as follows: Assay to Identify E. coli SecA ATPase Inhibitors. The test is classed as functional. To be noted: 30 µM.
For test [2], the target named is T1, Ubiquitin-activating enzyme e1, putative (Leishmania donovani (strain BPK282A1)) (UniProt E9BSI1).
T1 sequence (whole entry): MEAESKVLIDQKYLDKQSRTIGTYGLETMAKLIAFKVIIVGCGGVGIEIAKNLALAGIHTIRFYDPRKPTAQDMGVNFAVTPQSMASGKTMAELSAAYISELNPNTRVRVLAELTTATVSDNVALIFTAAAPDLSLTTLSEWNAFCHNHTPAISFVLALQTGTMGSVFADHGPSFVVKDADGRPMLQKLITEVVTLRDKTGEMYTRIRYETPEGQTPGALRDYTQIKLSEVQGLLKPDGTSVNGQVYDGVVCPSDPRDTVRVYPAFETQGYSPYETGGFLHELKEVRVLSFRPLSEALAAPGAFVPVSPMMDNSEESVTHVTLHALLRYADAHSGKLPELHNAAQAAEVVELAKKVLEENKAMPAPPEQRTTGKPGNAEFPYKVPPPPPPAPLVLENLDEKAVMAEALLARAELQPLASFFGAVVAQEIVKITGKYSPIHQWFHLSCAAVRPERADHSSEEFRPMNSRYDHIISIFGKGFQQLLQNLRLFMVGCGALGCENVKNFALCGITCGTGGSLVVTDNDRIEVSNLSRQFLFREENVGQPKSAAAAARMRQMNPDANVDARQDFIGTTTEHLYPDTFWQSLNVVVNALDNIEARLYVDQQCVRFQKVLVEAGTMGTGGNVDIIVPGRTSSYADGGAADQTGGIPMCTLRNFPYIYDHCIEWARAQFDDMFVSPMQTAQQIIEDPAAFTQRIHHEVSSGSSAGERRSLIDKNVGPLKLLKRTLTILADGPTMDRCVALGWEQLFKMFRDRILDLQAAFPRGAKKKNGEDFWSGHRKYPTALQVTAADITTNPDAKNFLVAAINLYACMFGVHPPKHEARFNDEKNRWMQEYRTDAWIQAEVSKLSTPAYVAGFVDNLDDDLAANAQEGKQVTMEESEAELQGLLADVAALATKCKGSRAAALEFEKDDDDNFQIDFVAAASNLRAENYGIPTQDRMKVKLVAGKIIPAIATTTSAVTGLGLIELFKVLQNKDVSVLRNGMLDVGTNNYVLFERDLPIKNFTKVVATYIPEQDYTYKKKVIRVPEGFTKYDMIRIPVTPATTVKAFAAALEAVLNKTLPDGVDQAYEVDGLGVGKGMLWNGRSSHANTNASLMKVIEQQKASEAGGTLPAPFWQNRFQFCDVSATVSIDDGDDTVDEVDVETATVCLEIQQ
Briefly: Leishmania donovani Ubiquitin Activating Enzyme (LdE1). The test is classed as functional. To be noted: 30 µM.

The target of test [3] is AMP-activated protein kinase, AMPK (Homo sapiens) (UniProt P54646+O43741+P54619+Q9UGJ0+Q9Y478+Q13131+Q9UGI9). Briefly: AMP-dependent Kinase enzyme assay. An in vitro enzyme assay that detects ADP turnover that is directly proportional to AMPK activity. This uses naive AMPK that is activated during the assay with MK-8722. The class given is functional. To be noted: 30 µM.

The target of test [4] is Sialic acid-binding Ig-like lectin 9 (Homo sapiens) (UniProt Q9Y336). Briefly: Hs-Siglec9 ALPHAscreen SOP 20170721. The conditions noted are these: 10 µM. (In general: In Alpha technology, singlet oxygen from a donor bead excites a nearby acceptor bead.)
A further test has as its system Trypanosoma cruzi. Briefly: Trypanosoma cruzi phosphomannomutase and mannose-1-phosphate guanylyltransferase assay. The test is classed as functional. The conditions noted are these: 10 µM.
The target of test [5] is T2, Arginase-2, mitochondrial (Homo sapiens) (UniProt P78540).
T2 sequence (whole entry): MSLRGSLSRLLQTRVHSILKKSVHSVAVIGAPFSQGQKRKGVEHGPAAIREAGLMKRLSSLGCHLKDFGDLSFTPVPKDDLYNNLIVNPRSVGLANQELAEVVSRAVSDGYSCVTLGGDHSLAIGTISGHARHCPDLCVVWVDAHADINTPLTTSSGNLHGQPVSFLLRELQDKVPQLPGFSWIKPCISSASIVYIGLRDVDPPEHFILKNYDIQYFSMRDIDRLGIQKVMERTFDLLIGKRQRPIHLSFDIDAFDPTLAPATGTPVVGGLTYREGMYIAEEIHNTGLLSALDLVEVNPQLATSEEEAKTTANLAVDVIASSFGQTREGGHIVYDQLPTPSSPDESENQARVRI
The test is described as follows: in vitro enzyme assay to detect the production of urea directly proportional to the activity of Arginase II. Also: in the data most compounds retested in dose-response had high values. The test is classed as functional. To be noted: 33.3 µM.

Test [6] has as its target T3, Proteasome subunit beta (Trypanosoma cruzi) (UniProt O96673).
T3 sequence (whole entry): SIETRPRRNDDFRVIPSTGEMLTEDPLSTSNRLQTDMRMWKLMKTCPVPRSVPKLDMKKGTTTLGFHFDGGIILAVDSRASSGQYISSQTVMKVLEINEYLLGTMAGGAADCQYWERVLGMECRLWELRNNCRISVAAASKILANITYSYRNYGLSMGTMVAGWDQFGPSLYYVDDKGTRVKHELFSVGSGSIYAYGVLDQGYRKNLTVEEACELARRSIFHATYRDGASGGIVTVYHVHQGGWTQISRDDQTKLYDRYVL
Briefly: Trypanosoma cruzi proteasome chymotrypsin-like activity (TcProtChymo) assay. Also: in the data most compounds retested in dose-response had high values. The test is classed as functional. To be noted: 9.37 µM.

The species entered for the next test is Homo sapiens. Briefly: To identify inhibition of the IFN signalling (Jak-Stat) pathway via expression of an eGFP reporter gene under the control of an IFN-stimulated response element (ISRE) containing MxA promoter. The test is classed as functional. To be noted: 30 µM. (In a reporter assay the amount or activity of a reporter protein is the signal.)
Test [7] addresses T4, Tyrosyl-tRNA synthetase, putative (Trypanosoma cruzi (strain CL Brener)) (UniProt Q4DSP6).
T4 sequence (whole entry): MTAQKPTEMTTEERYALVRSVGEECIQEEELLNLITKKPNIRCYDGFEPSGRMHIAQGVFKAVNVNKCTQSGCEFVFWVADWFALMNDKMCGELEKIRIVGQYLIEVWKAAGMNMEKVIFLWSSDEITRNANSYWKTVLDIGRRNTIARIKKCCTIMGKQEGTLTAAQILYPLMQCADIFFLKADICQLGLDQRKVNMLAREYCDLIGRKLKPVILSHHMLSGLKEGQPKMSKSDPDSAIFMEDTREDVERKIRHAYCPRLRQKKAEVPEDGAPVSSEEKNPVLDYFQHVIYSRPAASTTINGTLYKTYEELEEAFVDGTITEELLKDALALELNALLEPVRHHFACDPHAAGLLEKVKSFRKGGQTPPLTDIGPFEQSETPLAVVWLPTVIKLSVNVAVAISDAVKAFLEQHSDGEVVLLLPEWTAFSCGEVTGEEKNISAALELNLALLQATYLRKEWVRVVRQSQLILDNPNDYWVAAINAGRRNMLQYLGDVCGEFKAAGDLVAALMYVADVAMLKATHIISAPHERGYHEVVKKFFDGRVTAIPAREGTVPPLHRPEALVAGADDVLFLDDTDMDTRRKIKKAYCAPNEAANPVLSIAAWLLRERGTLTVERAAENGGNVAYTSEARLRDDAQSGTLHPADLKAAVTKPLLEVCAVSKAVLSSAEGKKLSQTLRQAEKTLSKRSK
The test is described as follows: Trypanosoma cruzi tyrosyl tRNA synthetase (TcYRS) _High Tyrosine SOP. Also: in the data most compounds retested in dose-response had high values. The test is classed as functional. To be noted: 30 µM.

The target in test [8] is T4, Tyrosyl-tRNA synthetase, putative (Trypanosoma cruzi (strain CL Brener)). Briefly: Trypanosoma cruzi tyrosyl tRNA synthetase (TcYRS) SOP. The class given is functional. The conditions noted are these: 30 µM.
Test [9] addresses Chromo domain-containing protein 1 (Saccharomyces cerevisiae (strain ATCC 204508 / S288c) (Baker's yeast)) (UniProt P32657). Briefly: ScCHD-1 Enzyme Inhibition Assay. Also: in the data most compounds retested in dose-response had high values. The test is classed as functional. To be noted: 30 µM.

For some assays here: Entries with a potency or affinity are not part of this list.

Chain of Protein translocase subunit SecA (Escherichia coli (strain K12)) (P10408 whole entry): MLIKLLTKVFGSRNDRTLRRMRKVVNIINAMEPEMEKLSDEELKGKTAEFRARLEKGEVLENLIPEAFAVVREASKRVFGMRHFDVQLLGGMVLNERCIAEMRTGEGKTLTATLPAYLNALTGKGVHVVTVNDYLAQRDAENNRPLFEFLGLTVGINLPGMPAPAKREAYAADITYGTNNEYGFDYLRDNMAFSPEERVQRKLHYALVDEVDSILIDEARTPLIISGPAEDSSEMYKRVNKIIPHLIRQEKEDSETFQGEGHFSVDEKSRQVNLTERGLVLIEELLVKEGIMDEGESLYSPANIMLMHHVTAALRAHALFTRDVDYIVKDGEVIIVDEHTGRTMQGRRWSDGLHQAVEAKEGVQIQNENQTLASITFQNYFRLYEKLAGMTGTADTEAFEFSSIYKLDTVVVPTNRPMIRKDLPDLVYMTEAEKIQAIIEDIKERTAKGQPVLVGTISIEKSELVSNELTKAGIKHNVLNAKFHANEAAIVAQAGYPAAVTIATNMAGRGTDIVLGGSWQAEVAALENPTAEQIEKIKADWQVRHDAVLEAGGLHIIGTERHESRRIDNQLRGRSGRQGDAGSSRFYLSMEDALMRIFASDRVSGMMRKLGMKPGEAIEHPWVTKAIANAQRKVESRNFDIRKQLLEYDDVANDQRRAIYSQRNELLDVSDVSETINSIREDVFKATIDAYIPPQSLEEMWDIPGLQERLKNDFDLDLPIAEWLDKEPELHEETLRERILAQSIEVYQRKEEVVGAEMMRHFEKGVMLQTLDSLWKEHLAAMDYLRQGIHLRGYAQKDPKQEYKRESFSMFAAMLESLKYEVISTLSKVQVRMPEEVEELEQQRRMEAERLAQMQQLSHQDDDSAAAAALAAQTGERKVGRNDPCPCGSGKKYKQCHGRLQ
Chain of Sialic acid-binding Ig-like lectin 9 (Homo sapiens) (Q9Y336 whole entry): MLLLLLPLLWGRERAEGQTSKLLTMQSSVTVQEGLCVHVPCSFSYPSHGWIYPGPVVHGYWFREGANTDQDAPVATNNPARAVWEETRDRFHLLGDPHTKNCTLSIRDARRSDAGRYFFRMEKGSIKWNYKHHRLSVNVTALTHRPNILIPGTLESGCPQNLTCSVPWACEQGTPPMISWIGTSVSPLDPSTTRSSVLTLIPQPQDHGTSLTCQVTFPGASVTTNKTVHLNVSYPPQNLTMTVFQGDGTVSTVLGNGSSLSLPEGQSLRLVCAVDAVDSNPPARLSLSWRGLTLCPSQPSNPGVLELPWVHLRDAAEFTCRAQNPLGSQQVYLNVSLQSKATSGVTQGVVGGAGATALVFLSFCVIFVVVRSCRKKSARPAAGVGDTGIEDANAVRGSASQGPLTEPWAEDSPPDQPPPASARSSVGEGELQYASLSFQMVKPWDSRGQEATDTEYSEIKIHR
Chain of Chromo domain-containing protein 1 (Saccharomyces cerevisiae (strain ATCC 204508 / S288c) (Baker's yeast)) (P32657 whole entry, the tested form may be a part): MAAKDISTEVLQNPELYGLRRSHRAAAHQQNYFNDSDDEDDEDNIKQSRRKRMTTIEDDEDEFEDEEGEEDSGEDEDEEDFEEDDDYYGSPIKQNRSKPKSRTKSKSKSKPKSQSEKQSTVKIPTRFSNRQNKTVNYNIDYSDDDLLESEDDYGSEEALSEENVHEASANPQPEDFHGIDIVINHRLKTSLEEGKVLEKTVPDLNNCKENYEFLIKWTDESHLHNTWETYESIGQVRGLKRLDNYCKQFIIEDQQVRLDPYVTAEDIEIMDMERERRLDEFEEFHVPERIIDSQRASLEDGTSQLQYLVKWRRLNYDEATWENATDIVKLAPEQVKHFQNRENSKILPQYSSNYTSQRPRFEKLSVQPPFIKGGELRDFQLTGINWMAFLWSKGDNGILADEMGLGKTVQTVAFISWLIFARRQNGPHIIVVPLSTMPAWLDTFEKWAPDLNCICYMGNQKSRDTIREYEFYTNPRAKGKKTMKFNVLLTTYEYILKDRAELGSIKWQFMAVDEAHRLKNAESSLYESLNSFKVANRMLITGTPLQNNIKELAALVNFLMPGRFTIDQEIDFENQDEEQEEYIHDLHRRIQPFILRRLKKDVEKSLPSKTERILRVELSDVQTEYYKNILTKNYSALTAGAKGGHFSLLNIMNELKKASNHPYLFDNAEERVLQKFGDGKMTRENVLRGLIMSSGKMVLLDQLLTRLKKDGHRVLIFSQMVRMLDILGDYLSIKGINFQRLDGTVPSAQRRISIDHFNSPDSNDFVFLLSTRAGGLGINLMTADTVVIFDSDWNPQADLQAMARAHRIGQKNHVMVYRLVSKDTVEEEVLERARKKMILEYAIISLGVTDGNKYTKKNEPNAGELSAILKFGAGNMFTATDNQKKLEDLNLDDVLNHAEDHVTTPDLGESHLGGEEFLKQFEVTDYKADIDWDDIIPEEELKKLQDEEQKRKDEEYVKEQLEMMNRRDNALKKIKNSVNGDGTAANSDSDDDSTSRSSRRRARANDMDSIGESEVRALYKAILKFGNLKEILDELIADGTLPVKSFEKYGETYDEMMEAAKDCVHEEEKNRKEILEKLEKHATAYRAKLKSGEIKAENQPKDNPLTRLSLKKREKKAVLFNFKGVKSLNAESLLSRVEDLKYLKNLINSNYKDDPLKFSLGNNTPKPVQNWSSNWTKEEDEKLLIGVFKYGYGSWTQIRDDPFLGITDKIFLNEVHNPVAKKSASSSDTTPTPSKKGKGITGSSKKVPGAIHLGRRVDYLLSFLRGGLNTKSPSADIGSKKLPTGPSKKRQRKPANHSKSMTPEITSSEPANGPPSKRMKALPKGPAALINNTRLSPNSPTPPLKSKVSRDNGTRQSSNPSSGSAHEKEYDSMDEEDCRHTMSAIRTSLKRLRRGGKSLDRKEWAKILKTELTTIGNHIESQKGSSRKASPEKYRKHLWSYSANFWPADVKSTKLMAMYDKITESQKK

For the compound `c1ccc(-c2ccc3nc(C4CCN(CC5CC5)CC4)nn3c2)cc1`, the Percent Effect in test [1] was 4.34%; in test [2] it was -5.48%; in [3], 2.06%; in test [4], 4.55%; in the test on Trypanosoma cruzi it was 0.992%; in test [5] it was 3.99%. For the same compound, the Percent Effect in [6] was 6.08%; in the test listed under Homo sapiens it was -16.5%; in test [7], 4.17%; in [8] it was 3.7%; in [9] it was 0.798%.

`Cc1cnn(CC2CCCN2C(=O)c2nccc3ccccc23)c1` (stereo not given): the Percent Effect is -3.25% in test [1]; 13% in test [2]; 4.54% in test [3]; 3.78% in test [4]; -0.49% in the test with Trypanosoma cruzi; -1.05% in test [5]. Moreover, the Percent Effect was 6.39% in test [6]; 10.7% in the test filed under Homo sapiens; 0% in test [7]; 11.8% in [8]; -15.9% in test [9].

Regarding `COc1ccc(NCc2nc(=O)n(CCC(C)C)[nH]2)cc1`, the Percent Effect is -3.47% in test [1]; 10.5% in test [2]; 11.6% in [3]; 5.94% in test [4]; -0.0974% with Trypanosoma cruzi; -8.28% in test [5]. For the same compound, the Percent Effect is 8.92% in [6]; -19% in the test filed under Homo sapiens; 4.25% in [7]; 10.4% in [8]; -2.13% in [9].

With `c1ccc(OC[C@]23COC[C@H]2CN(c2ncccn2)C3)nc1`, the Percent Effect in test [1] was 0.189%; in test [2] it was 8%; in [3], 1.07%; in test [4], 5.7%; with Trypanosoma cruzi, 6.37%; in [5], -59.3%. Also, the Percent Effect was 12.7% in test [6]; -4.34% in the test filed under Homo sapiens; 3.12% in test [7]; 17.5% in [8]; -8.1% in test [9].

`Cc1nc(C)n(CC2CCCN(c3ncnc4sccc34)C2)n1` (stereo not given): the Percent Effect is -2.59% in test [1]; 13.5% in test [2]; -5.88% in test [3]; -5.07% in [4]; -6.32% with Trypanosoma cruzi; 0.401% in test [5]. Besides, the Percent Effect in test [6] is 9.91%; in the test filed under Homo sapiens, 65.9%; in [7], 6.4%; in test [8], 16.1%; in [9], -6.06%.

For the compound `Clc1ccccc1C1(c2ccnc(-c3ncccn3)n2)CCNCC1`, the Percent Effect in [1] is -3.79%; in [2], 7.79%; in [3], 1.81%; in [4], 8.56%; in the test on Trypanosoma cruzi it was -3.64%; in test [5], -2.76%. Also, the Percent Effect in test [6] was 7.49%; in the test filed under Homo sapiens, -17.8%; in test [7], 6.45%; in [8], 18.5%; in test [9] it was -0.785%.

With `Cc1nnc(NCc2cccnc2N(C)C)c(C#N)c1C`, the Percent Effect in [1] was -0.868%; in test [2] it was -5.41%; in test [3] it was -22.1%; in test [4], 9.49%; with Trypanosoma cruzi it was 2.88%; in [5], -4.25%. Also, the Percent Effect is -2.87% in test [6]; 6.79% in the test filed under Homo sapiens; 2.97% in [7]; 6.1% in test [8]; 0.273% in test [9].

For the compound `Cc1nc(C)n(CC2CCCN(Cc3nnc(C(C)(C)C)o3)C2)n1` (stereo not given), the Percent Effect in test [1] is -3.5%; in test [2], 10.5%; in test [3], 5.56%; in [4] it was -2.35%; in the test with Trypanosoma cruzi, 5.55%; in test [5] it was 0%. For the same compound, the Percent Effect in test [6] was 7.77%; in the test filed under Homo sapiens, -1.74%; in test [7], 2.13%; in test [8], 5.2%; in test [9], -3.94%.

`CCN1CCN(c2ccc(F)cc2C(C)NCc2noc(C)n2)CC1` (stereo not given): the Percent Effect in test [1] was -1.18%; in test [2] it was -8.11%; in test [3] it was -2.95%; in test [4] it was -6.13%; in the test with Trypanosoma cruzi, -1.27%; in test [5], 1.74%. In addition, the Percent Effect in [6] was 2.83%; in the test listed under Homo sapiens, -7.51%; in [7], 1.07%; in [8], 1.24%; in test [9] it was -0.843%.

Consider `COC(=O)c1sccc1S(=O)(=O)NCC1(O)CCOc2ccccc21` (stereo not given), for which the Percent Effect in test [1] is -3.54%; in test [2], 0%; in [3] it was 5.9%; in test [4], -3.21%; in the test on Trypanosoma cruzi, -3.72%; in test [5] it was 1.82%. For the same compound, the Percent Effect in test [6] is 1.77%; in the test listed under Homo sapiens, 4.11%; in test [7], 0%; in test [8], 7.5%; in test [9], -4.1%.
